Unmarked numbers belong to inactive results. Active and inactive are the calls of the source.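 Rule for the calls: active = fitted half-maximal concentration AC50 at or below ten times the highest valid tested dose, with signal falling as DNA is displaced (actives reach about 34 µM in these data); inconclusive = flat fit at moderate signal loss, or poor fit quality; inactive = the rest, including signal rising instead of falling.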
Experiment: DNA intercalators displacing acridine orange, dose response, artefact control for KSHV LANA DNA-binding inhibitor project, biochemical, fluorescence polarization, cherry-picked samples, set 2 (AID 504727);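 for activity change, negative = DNA displacement: 0% = median of neutral control wells and -100% = mitoxantrone positive control wells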
Conditions: AC50: Acridine orange-DNA displacement; series mostly up to 35 µM; activity change, negative = DNA displacement: at the top concentration

| SMILES | activity change, negative = DNA displacement [%] | AC50 |
| --- | --- | --- |
| CN(C)c1ccc(/C=C/C(=O)c2ccc(O)cc2)cc1[N+](=O)[O-] | -4.37 |  |
| CC(/C=C1\SC(=S)N(CCCC(=O)Nc2ccc(C(=O)O)cc2)C1=O)=C\c1ccccc1 | 6.23 |  |
| O=C(CN1C(=O)NC2(CCCC2)C1=O)Nc1ccccc1-c1ccccc1 | 7.28 |  |
| C=CC1=C(C(=O)O)N2C(=O)[C@@H](NC(=O)/C(=N/OCC(=O)O)c3csc(N)n3)[C@H]2SC1 | -1.81 |  |
| O=C(O)Cc1c[nH]c2cccc(O)c12 | 1.91 |  |
| CC1=NN(c2cccc(C(=O)O)c2)C(=O)/C1=C\C=C\c1ccco1 | 1.93 |  |
| O=C(CN1C(=O)/C(=C/c2ccco2)SC1=S)Nc1ccc(C(=O)O)c(O)c1 | 5.32 |  |
| COc1ccc(CCNC(=O)CNC(=O)Cn2ccc3ccccc3c2=O)cc1OC | 1.31 |  |
| Brc1ccc(-c2noc(COc3ccc4c(c3)CCC4)n2)o1 | 4.23 |  |
| CC(C)(C)n1nnnc1C(c1cccnc1)N(Cc1ccccc1)Cc1ccco1 (stereo unspecified) |  | 0.202 µM (active) |
| COC(=O)\C(C(C)=O)=C(/C=C/C=C/C=C/N(C)C)N(C)C | 56.7 |  |
| COc1ccc(C(=O)N/N=C/c2ccc(OC)c(COc3ccccc3)c2)cc1 | 14.2 |  |
| O=C1c2ccccc2C(=O)N1Cc1ccc2c(c1)OCO2 | 3.36 |  |
| CC[C@@]1(O)C(=O)OCc2c1cc1n(c2=O)Cc2cc3c(CN(C)C)c(O)ccc3nc2-1 |  | 3.8 µM (active) |
| Nc1c(/C=C2/C=CC(=O)C(O)=C2)c(=O)nc2sc(CC(=O)N3CCCCC3)nn12 | 5.57 |  |
| N=c1ccn(Cc2ccc(Cl)cc2)cc1 | 5.76 |  |
| Cn1c(Cl)c(C(=O)Nc2ccc(Cl)cc2)c2ccccc21 | 6.6 |  |
| O=S(=O)(O)c1cc(O)c2ccc(Nc3ccccc3)cc2c1 | 8.12 |  |
| O=C(CN(Cc1ccccc1F)C(=O)c1csnn1)NCc1ccc2c(c1)OCO2 | 5.17 |  |
| CN(C)/C=N/c1nc2nccc(-c3ccc(Cl)cc3)n2n1 | -2.19 |  |
| COc1ccc(/C=N/NC(=O)c2ccc3nc[nH]c3c2)c(OC)c1 | -8.43 |  |

From PubChem BioAssay AID504727 (Broad Institute, 2011)
